An excerpt weighted towards active compounds, which were near 3% of everything screened.
MITF act – activators of MITF-driven TRPM1 promoter activity in SK-MEL-5 cells | AID 588334 | SK-MEL-5 TRPM1-promoter luciferase, 24 h; % of positive control, neutral wells = 0 | 0.75% of 300,000 active | activation, % at 12.5 µM;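 active = mean activation of at least 80% with every replicate also reaching 80%; inconclusive = mean reaches 80% but some replicate falls short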
Vif inh – blocks HIV Vif function; HEK293T cells, Vif self-association by quenched fluorescence, imaging, 24 h; inhibition, % at 7.49 µM; 0.35% of 340,000 active; AID 602346; in the data active = inhibition above about 50%, passing the limit was not always enough; inconclusive = no clear call, values can overlap the other calls; inactive = below about 31%
Wnt bcat act – activators of Wnt/beta-catenin signaling. 1.2% of 300,000 active. Wnt/beta-catenin reporter cell assay, activator, plate reader. activation, % at 9.35 µM; in the data active = activation above about 30%, passing the limit was not always enough; inconclusive = no clear call, values can overlap the other calls
Glyco luc inh – blocks N-linked glycosylation in D54 reporter cells; D54 ERlucT glycosylation luciferase reporter, 24 h; percent of 100 nM tunicamycin response; reporter increase, % at 12.5 µM; 0.23% of 360,000 active;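 active = mean luciferase reporter signal, scaled so untreated is 0 and the glycosylation-blocking control 100, at or above a set limit in every replicate; inconclusive = mean reaches the limit but not every replicate does; inactive = mean below the limit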;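 note: luciferase carries N-glycosylation sites so blocking glycosylation raises the light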
PfHsp90 yeast 2 – reduces growth (ATP signal) of yeast expressing P. falciparum Hsp90; 0.32% of 310,000 active; S. cerevisiae expressing PfHsp90, BacTiter-Glo ATP, 48 h; yeast lacking PDR1 and PDR3 efflux regulators; inhibition, % at 9.4 µM;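 active = every replicate shows inhibition above about 80%, whatever the replicate mean, limit read from the data; inconclusive = mean inhibition reaches the set limit but some replicate falls short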
esBAF inh – SWI/SNF esBAF complex inhibition. mouse ES cells, Bmi1-luciferase knock-in reporter, 24 h; 100% = twice the neutral-well signal. reporter increase, % at 12.5 µM. 2% of 350,000 active. AID 602393; in the data active = activation above about 40%; inconclusive = no clear call, values can overlap the other calls;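 note: a rise in the Bmi1 reporter signal indicates esBAF inhibition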
Numbers stand for hits; - = inactive; ? = inconclusive; . = no result given.

SMILES	MITF act	Vif inh	Wnt bcat act	Glyco luc inh	PfHsp90 yeast 2	esBAF inh
O=C(Nc1sc2c(c1C(=O)O)CCC2)c1ccccc1	-	-	?	-	-	52.7
CC[n+]1c(/C=C/c2cc([N+](=O)[O-])ccc2O)ccc2ccccc21	.	-	-	-	-	43
C[C@H]1CN([C@@H](C)CO)C(=O)c2cc(NC(=O)Cc3ccccc3)ccc2O[C@@H]1CN(C)S(=O)(=O)c1cccs1	.	.	.	.	.	-
COc1ccc(S(=O)(=O)N(C)C[C@@H]2Oc3ccc(NC(=O)Nc4ccc(F)cc4)cc3C(=O)N([C@H](C)CO)C[C@@H]2C)cc1	.	.	.	.	.	-
CC1Cc2ccccc2N1C(=O)/C=C/c1cccc(F)c1 (stereo unspecified)	95.5	-	-	-	-	89.5
O=C(NCC1CCCN1S(=O)(=O)c1cccs1)C(=O)Nc1ccccc1F (stereo unspecified)	.	-	-	-	.	-
O=C(COCc1cc(-c2cccs2)on1)NC1CCCCC1	-	-	-	-	-	-
Cc1cnc(NC(=O)CSc2nnc(Cc3ccccc3)o2)s1	-	-	-	-	-	-
CCCn1cnc2c(SCc3ccccc3F)nc(N)nc21	-	-	-	-	-	53
Cn1c(NC(=O)CC2CCCCC2)cc(=O)n(C)c1=O	-	-	-	-	-	-
O=C1/C(=C\c2ccsc2)N2CCC1CC2	-	-	32.7	-	-	-
O=C(c1ccccc1)n1c2ccccc2c(=O)n1-c1ccccc1CCl	.	-	.	-	.	87
CSCC(=O)N1CCc2ccc(NC(=O)c3ccccc3Cl)cc2C1	-	-	-	-	-	66.2
CCOC(=O)C1=CC[C@@H](c2ccccc2C(F)(F)F)N(S(=O)(=O)c2ccc(C)cc2)[C@H]1c1ccc(C#N)cc1	.	-	-	-	.	-
CO[C@H]1CN(C)C(=O)c2ccc(NC(=O)c3ccc(F)cc3)cc2OC[C@@H](C)N(C(=O)c2ccc(F)cc2)C[C@@H]1C	.	.	.	.	.	-
CC(C)C(=O)Nc1cccc(C(=O)NCc2ccc3c(c2)OCO3)c1	-	-	-	-	-	.
CN(CCC1CCOCC1)Cc1nc(Cc2ccccc2F)no1	-	-	-	-	-	-
O=C(NOCc1ccccc1)OCc1ccccc1	?	-	-	-	-	62.8
NNC(=O)CN1C(c2ccccc2)=Nc2ccc(Br)cc2C1c1ccccc1 (stereo unspecified)	-	-	-	-	-	.
COc1ccccc1CCC(=O)OC(C)C(=O)Nc1c(C)n(C)n(-c2ccccc2)c1=O (stereo unspecified)	-	-	-	-	-	-
Cc1cccc(-n2ncc3c(Nc4ccc(F)cc4)ncnc32)c1	-	-	-	-	-	71
COc1ccccc1Oc1coc2cc(OCC(N)=O)ccc2c1=O	-	59	-	-	-	-
Cc1cc(O)c(/C=N/Nc2cccc(Cl)c2)c(=O)o1	-	-	.	-	-	.
CCCN1C(=O)/C(=C/c2nc3ccccc3c(=O)[nH]2)c2ccccc21	-	-	.	-	-	.
COc1ccc(/C=C2\SC(=S)N(CCC(=O)NCCc3ccc(O)cc3)C2=O)cc1	-	-	-	-	-	-
SMILES	MITF act	Vif inh	Wnt bcat act	Glyco luc inh	PfHsp90 yeast 2	esBAF inh
Cn1c2ccccc2c(=O)c2c(=O)n(-c3ccc(F)cc3)c(-c3cccs3)nc21	-	-	51.4	-	-	.
CCN(CC)C(=O)c1cc2sc3ccccc3c2s1	98	.	.	-	-	80
O=C(Nc1nc2cc3c(cc2s1)OCO3)C1CCCCC1	-	-	32	-	-	.
CCCCn1c(N)c(N(CC(C)C)C(=O)c2ccc(S(=O)(=O)N(CC)c3ccccc3)cc2)c(=O)[nH]c1=O	-	-	-	-	-	-
O=C(C#Cc1ccccc1)c1ccc([N+](=O)[O-])cc1	-	?	?	-	101.1	.
O=C(NCCS(=O)(=O)N1CCN(c2ccc(F)cc2)CC1)c1ccco1	-	-	-	-	-	.
CC(=O)c1cccc(NC(=O)c2csc3c2CCCCC3)c1	-	-	-	-	-	.
CC1CCCN(C(=O)C2CC(=O)N(c3ccc(Cl)cc3)C2)C1 (stereo unspecified)	-	-	-	-	-	-
O=C(NN=C1CCCC1)c1ccccc1O	.	-	-	-	-	75
O=C(Nc1cnc2ccccc2c1)c1ccncc1	-	-	-	-	-	-
O=C1CCC(C(=O)Nc2ccc(Cl)cc2)N1 (stereo unspecified)	-	-	-	-	-	-
Cc1ccccc1CN1C(=O)[C@@H]2Cc3c([nH]c4ccccc34)C(C)(C)N2C1=O	-	105	-	-	-	-
O=C(Nc1ccc2c(c1)OCCO2)c1c(F)cccc1F	102.4	-	-	-	-	-
CC1(C)CC2CC(C)(CN2Cc2cccc([N+](=O)[O-])c2)C1 (stereo unspecified)	.	57.2	-	-	-	-
O=Nc1ccc(Cl)cn1	.	.	-	.	.	.
C=CCNC(=S)Nc1ccc2nc(C)c(C)nc2c1	.	?	.	-	-	?
Cc1noc(C)c1COc1ccc(C(=O)OCC(=O)Nc2ccc3c(c2)OCO3)cc1	-	-	.	-	-	-
COC(=O)c1ccc(NC(=O)C2CC3CCC2C3)cc1 (stereo unspecified)	98.3	-	-	-	-	46.8
COc1ccc(C(=O)NCCn2cc(SCC(=O)NCc3ccco3)c3ccccc32)cc1	-	-	.	-	-	51.7
Cn1nc(C(F)(F)F)c2cc(C(=O)Nc3ccc(F)cc3)sc21	-	-	-	-	-	.
O=C(OCC(=O)c1c[nH]c2ccccc12)C1=COCCO1	-	.	43	-	-	64
CCCCN1C2CCCC1CC(NC(=O)c1ccccc1Cl)C2 (stereo unspecified)	-	-	-	-	-	-
CC(C)C(C(=O)Nc1nccs1)c1ccccc1 (stereo unspecified)	-	-	.	-	-	-
Clc1ccc(/C=N/N2CCCCC2)cc1	93.6	?	32.7	-	-	.
O=C(C=Cc1cccc(O)c1)c1ccccc1O	-	-	-	-	104.0	?
SMILES	MITF act	Vif inh	Wnt bcat act	Glyco luc inh	PfHsp90 yeast 2	esBAF inh
c1ccc2nc(-c3ccncc3)ccc2c1	.	-	.	-	.	-
CCOCCCn1c(SCc2nc3ccccc3s2)nc2ccccc2c1=O	-	-	.	-	-	.
COC(=O)c1scc(C)c1NC(=O)C(Cl)c1ccccc1 (stereo unspecified)	-	-	-	-	-	.
CCOc1ccc(N2C(=O)c3ccccc3NC2(C)CC)cc1 (stereo unspecified)	124.3	-	?	-	.	-
O=C(NC1CCCCC1)c1cc(-c2cccs2)on1	?	-	37	-	-	45
COc1cc(C(=O)Nc2ccc3c(c2)ncn3C)cc(OC)c1OC	.	76	-	?	-	-
COc1ccccc1/C=C/c1ccc2cccc(O)c2n1	-	-	-	-	-	67
Fc1cc(Br)ccc1COc1ccc(-c2nnco2)cc1	119	-	-	-	-	55

Assay outcomes: PubChem, Broad Institute
